From PubChem BioAssay (NCI)
This is part of a sample that, as a whole, favours compounds with a hit. Of some 79,000 tested, about 15% had one in any assay. Values without a mark were called inactive. Calls of active or inactive are those of the source. No stated cut-off is given here; in the data, active means growth inhibition above about 70%; inactive means the rest.

How the values were obtained:
[1] = NCI Yeast Anticancer Drug Screen. Data for the rad50 strain (AID 155);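 further: 0% = growth of vehicle-only cultures of the same strain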; conditions: S. cerevisiae rad50 strain growth inhibition, active compounds read high
How it was run: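 A DNA repair-deficient yeast mutant serves as the test organism; compound-induced growth inhibition is calculated against vehicle-treated cells.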

[2] = NCI Yeast Anticancer Drug Screen. Data for the mec2-1 strain (AID 157); conditions: S. cerevisiae mec2-1 strain, active compounds read high
How it was run: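 mec2-1 yeast strain, carrying an alteration in DNA damage repair or cell cycle control, was exposed to compounds; growth inhibition was measured relative to vehicle-treated controls.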

[3] = NCI Yeast Anticancer Drug Screen. Data for the sgs1 mgt1 strain (AID 161);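 further: 0% = growth of cultures given vehicle only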; conditions: S. cerevisiae sgs1 mgt1 strain, active compounds read high
How it was run: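 Yeast cells carrying a defined DNA-repair defect were exposed to test compounds. Growth inhibition was measured relative to vehicle-treated controls.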

[4] = NCI Yeast Anticancer Drug Screen. Data for the cln2 rad14 strain (AID 165);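 further: 0% = growth equal to vehicle treated cultures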; conditions: S. cerevisiae cln2 rad14 strain, active compounds read high
How it was run: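 Yeast carrying cln2 and rad14 alterations (cell cycle control and DNA damage repair) were exposed to compounds. Growth inhibition was measured against vehicle-treated controls.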

[5] = NCI Yeast Anticancer Drug Screen. Data for the bub3 strain (AID 167); conditions: S. cerevisiae bub3 mutant strain, active compounds read high
How it was run: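 Inhibition values come from growth of compound-treated mutant yeast normalised to vehicle-treated controls.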

[6] = NCI Yeast Anticancer Drug Screen. Data for the mlh1 rad18 strain (AID 175); conditions: S. cerevisiae mlh1 rad18 strain growth inhibition, active compounds read high
How it was run: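 Growth inhibition of the yeast strain was measured after compound exposure and expressed relative to vehicle-treated controls. The strain carries defined defects in DNA damage repair.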

[7] = at 5.0 µM (retest, dose inferred, filed as 0.5)
[8] = at 50.0 µM (retest, dose inferred, filed as 5.0)

OC(c1ccccc1)(C(F)(F)F)C(O)(c1ccccc1)C(F)(F)F (stereo not given)
growth inhibition [1, 7]: 77% (active) | growth inhibition [1, 8]: 99% (active) | growth inhibition ([1]; at 50.0 µM): 94.4% (active) | growth inhibition [2, 7]: 57% | growth inhibition [2, 8]: 99% (active) | growth inhibition ([2]; at 50.0 µM): 89.2% (active) | growth inhibition [3, 7]: 87% (active) | growth inhibition [3, 8]: 99% (active) | growth inhibition ([3]; at 50.0 µM): 89.7% (active) | growth inhibition [4, 7]: 57% | growth inhibition [4, 8]: 99% (active) | growth inhibition ([4]; at 50.0 µM): 90.5% (active) | growth inhibition [5, 7]: 76% (active) | growth inhibition [5, 8]: 99% (active) | growth inhibition ([5]; at 50.0 µM): 81.6% (active) | growth inhibition [6, 7]: 85% (active) | growth inhibition [6, 8]: 99% (active) | growth inhibition ([6]; at 50.0 µM): 95.5% (active)

COc1cc2c(c(OC)c1OC)-c1ccc(O)c(=O)cc1C(N=Cc1ccccc1)CC2 (stereo not given)
growth inhibition [1, 7]: -5% | growth inhibition [1, 8]: -5% | growth inhibition ([1]; at 50.0 µM): -17.9% | growth inhibition [2, 7]: -6% | growth inhibition [2, 8]: -7% | growth inhibition ([2]; at 50.0 µM): -4.45% | growth inhibition [3, 7]: -8% | growth inhibition [3, 8]: -3% | growth inhibition ([3]; at 50.0 µM): -5.3% | growth inhibition [4, 7]: -7% | growth inhibition [4, 8]: 4% | growth inhibition ([4]; at 50.0 µM): 31.9% | growth inhibition [5, 7]: -2% | growth inhibition [5, 8]: -2% | growth inhibition ([5]; at 50.0 µM): 0.2% | growth inhibition [6, 7]: -2% | growth inhibition [6, 8]: 0% | growth inhibition ([6]; at 50.0 µM): 18.8%

CCCCOc1ccc(-c2c(COC(=O)NC)c(COC(=O)NC)c(C)n2C)cc1
growth inhibition [1, 7]: 23% | growth inhibition [1, 8]: 94% (active) | growth inhibition ([1]; at 50.0 µM): 85.3% (active) | growth inhibition [2, 7]: 14% | growth inhibition [2, 8]: 97% (active) | growth inhibition ([2]; at 50.0 µM): 89.5% (active) | growth inhibition [3, 7]: 21% | growth inhibition [3, 8]: 99% (active) | growth inhibition ([3]; at 50.0 µM): 90% (active) | growth inhibition [4, 7]: 19% | growth inhibition [4, 8]: 85% (active) | growth inhibition ([4]; at 50.0 µM): 89% (active) | growth inhibition [5, 7]: 17% | growth inhibition [5, 8]: 99% (active) | growth inhibition ([5]; at 50.0 µM): 87.3% (active) | growth inhibition [6, 7]: 20% | growth inhibition [6, 8]: 96% (active) | growth inhibition ([6]; at 50.0 µM): 88.2% (active)

COc1ccc2c(Cc3cc(Cl)ccc3O)cncc2c1O
growth inhibition [1, 7]: -1% | growth inhibition [1, 8]: 32% | growth inhibition ([1]; at 50.0 µM): 50.1% | growth inhibition [2, 7]: -8% | growth inhibition [2, 8]: 60% | growth inhibition ([2]; at 50.0 µM): 31.6% | growth inhibition [3, 7]: -5% | growth inhibition [3, 8]: 51% | growth inhibition ([3]; at 50.0 µM): 29.7% | growth inhibition [4, 7]: 3% | growth inhibition [4, 8]: -4% | growth inhibition ([4]; at 50.0 µM): 40% | growth inhibition [5, 7]: -2% | growth inhibition [5, 8]: 31% | growth inhibition ([5]; at 50.0 µM): 96% (active) | growth inhibition [6, 7]: 16% | growth inhibition [6, 8]: 62% | growth inhibition ([6]; at 50.0 µM): 82.3% (active)

N#CC(c1c(Cl)cccc1N1CCCCC1)N1CCCCC1 (stereo not given)
growth inhibition [1, 7]: 31% | growth inhibition [1, 8]: 75% (active) | growth inhibition ([1]; at 50.0 µM): 86.9% (active) | growth inhibition [2, 7]: 34% | growth inhibition [2, 8]: 78% (active) | growth inhibition ([2]; at 50.0 µM): 87.4% (active) | growth inhibition [3, 7]: 41% | growth inhibition [3, 8]: 85% (active) | growth inhibition ([3]; at 50.0 µM): 87.6% (active) | growth inhibition [4, 7]: 30% | growth inhibition [4, 8]: 61% | growth inhibition ([4]; at 50.0 µM): 80.4% (active) | growth inhibition [5, 7]: 37% | growth inhibition [5, 8]: 92% (active) | growth inhibition ([5]; at 50.0 µM): 91.2% (active) | growth inhibition [6, 7]: 46% | growth inhibition [6, 8]: 84% (active) | growth inhibition ([6]; at 50.0 µM): 87.7% (active)
